# Source: PubChem BioAssay
# Calls of active or inactive are those of the source.
# What was measured:
# [1] = anti-His antibody binders, primary screen, artefact control for SMM control protein annotation, biochemical, small-molecule microarray, 635 nm fluorescence (AID 1128); conditions: anti-His Alexa647 antibody binding, higher = more signal;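 note: score merges feature fluorescence with signal-to-noise for each printed compound spot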
# [2] = tested on: Human papillomavirus type 1a E7 protein (residues 1-88); assay: HPV1a E7 small-molecule binders, primary screen, biochemical, small-molecule microarray, residues 1-88, 635 nm (AID 1129); conditions: small-molecule microarray binding, fluorescence 635 nm; higher = more signal
# [3] = molecular target: Focal adhesion kinase 1 (Homo sapiens) (UniProt Q05397); assay: small-molecule microarray binders of FAK, primary screen, biochemical, 635/667 nm fluorescence, BSA, DTT (AID 1130); conditions: PTK2 binding, 635 nm fluorescence, higher = more signal;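 note: composite of spot emission at 667 nm and signal to noise over triplicate slides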
# [4] = tested on: Fibrinogen (Alexa647-labelled); assay: fibrinogen binders on compound microarrays, profiling panel, artefact control for SMM control-protein annotation, biochemical, small-molecule microarray, 635/667 nm fluorescence (AID 1131); conditions: fibrinogen-A647 binding fluorescence, higher = more signal;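 note: z-score merges 667 nm fluorescence with per-spot signal-to-noise over triplicate slides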
# [5] = molecular target: Follistatin (Homo sapiens) (UniProt P19883); assay: follistatin binders on small-molecule microarrays, primary screen, biochemical, small-molecule microarray, 635/667 nm fluorescence (AID 1132); conditions: FST binding, 635 nm fluorescence, higher = more signal
# [6] = molecular target: Fibroblast growth factor 2 (Homo sapiens) (UniProt P09038); assay: FGF2 binders on small-molecule microarrays, primary screen, biochemical, small-molecule microarray, 635/667 nm fluorescence (AID 1133); conditions: small-molecule microarray binding, FGF2, fluorescence 635/667; higher = more signal
# [7] = mitochondrial membrane potential change in A549 cells, profiling panel, cell-based, JC-1 fluorescence, basal, 24 h, 100 nL (AID 1138); conditions: higher = more signal;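 note: A549 lung adenocarcinoma cells under basal conditions with no added stimulus; test concentration not given here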
# [8] = tested on: Lefty1; assay: Lefty1 binders on small-molecule microarrays, primary screen, biochemical, small-molecule microarray, 635/667 nm fluorescence (AID 1139); conditions: small-molecule microarray binding, fluorescence 635/667; higher = more signal
# [9] = tested on: wheat germ agglutinin (Triticum aestivum), Alexa647-labelled; assay: wheat germ agglutinin binders on compound microarrays, profiling panel, artefact control for SMM control-protein annotation, biochemical, small-molecule microarray, 635/667 nm fluorescence (AID 1140); conditions: WGA-A647 binding, 635 nm fluorescence, higher = more signal;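 note: score merges 667 nm feature emission with signal to noise over triplicate slides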
# [10] = molecular target: Luciferin 4-monooxygenase (Photinus pyralis) (UniProt P08659); assay: firefly luciferase enzyme inhibitors, primary screen, biochemical, luminescence, purified enzyme, 2006 set (AID 1141); conditions: SteadyGlo luminescence, 30 min, higher = more signal, called active from +8 up or from −8 down;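 note: cell-free assay with purified firefly luciferase at 100 ng per well in PBS; test concentration not given here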
# Chain of Luciferin 4-monooxygenase (Photinus pyralis) (P08659 whole entry, looked up): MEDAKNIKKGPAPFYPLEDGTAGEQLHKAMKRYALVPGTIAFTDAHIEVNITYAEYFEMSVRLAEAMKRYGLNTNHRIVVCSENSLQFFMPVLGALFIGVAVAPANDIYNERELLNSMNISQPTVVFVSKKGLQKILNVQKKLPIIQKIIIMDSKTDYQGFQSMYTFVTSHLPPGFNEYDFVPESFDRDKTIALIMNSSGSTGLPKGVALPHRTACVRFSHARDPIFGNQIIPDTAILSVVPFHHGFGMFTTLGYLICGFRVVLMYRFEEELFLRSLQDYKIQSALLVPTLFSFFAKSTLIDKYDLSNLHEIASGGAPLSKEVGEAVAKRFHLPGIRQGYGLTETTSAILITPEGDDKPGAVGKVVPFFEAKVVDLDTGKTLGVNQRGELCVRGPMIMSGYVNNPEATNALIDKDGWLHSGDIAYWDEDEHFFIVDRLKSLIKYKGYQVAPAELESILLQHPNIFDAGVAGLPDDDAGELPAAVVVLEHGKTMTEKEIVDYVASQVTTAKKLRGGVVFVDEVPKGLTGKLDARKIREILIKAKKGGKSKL
# Chain of Fibroblast growth factor 2 (Homo sapiens) (P09038 whole entry, looked up): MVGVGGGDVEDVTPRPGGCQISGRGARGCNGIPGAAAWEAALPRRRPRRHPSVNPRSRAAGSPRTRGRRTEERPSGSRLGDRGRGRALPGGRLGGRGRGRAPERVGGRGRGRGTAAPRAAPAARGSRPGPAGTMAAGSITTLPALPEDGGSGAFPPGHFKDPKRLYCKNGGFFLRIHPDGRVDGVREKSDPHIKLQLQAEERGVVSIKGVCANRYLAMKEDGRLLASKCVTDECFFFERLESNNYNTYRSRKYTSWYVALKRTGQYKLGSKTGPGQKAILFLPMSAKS
# Chain of Follistatin (Homo sapiens) (P19883 whole entry, looked up): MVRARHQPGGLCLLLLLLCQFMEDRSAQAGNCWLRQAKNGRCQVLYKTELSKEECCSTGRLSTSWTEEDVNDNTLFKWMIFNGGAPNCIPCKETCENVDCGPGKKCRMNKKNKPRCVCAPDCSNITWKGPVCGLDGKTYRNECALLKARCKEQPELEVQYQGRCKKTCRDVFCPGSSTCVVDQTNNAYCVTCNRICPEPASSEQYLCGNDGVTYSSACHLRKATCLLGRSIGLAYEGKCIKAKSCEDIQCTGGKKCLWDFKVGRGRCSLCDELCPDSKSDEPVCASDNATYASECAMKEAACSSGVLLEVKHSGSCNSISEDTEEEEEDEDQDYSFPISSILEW
# Chain of Focal adhesion kinase 1 (Homo sapiens) (Q05397 whole entry, looked up): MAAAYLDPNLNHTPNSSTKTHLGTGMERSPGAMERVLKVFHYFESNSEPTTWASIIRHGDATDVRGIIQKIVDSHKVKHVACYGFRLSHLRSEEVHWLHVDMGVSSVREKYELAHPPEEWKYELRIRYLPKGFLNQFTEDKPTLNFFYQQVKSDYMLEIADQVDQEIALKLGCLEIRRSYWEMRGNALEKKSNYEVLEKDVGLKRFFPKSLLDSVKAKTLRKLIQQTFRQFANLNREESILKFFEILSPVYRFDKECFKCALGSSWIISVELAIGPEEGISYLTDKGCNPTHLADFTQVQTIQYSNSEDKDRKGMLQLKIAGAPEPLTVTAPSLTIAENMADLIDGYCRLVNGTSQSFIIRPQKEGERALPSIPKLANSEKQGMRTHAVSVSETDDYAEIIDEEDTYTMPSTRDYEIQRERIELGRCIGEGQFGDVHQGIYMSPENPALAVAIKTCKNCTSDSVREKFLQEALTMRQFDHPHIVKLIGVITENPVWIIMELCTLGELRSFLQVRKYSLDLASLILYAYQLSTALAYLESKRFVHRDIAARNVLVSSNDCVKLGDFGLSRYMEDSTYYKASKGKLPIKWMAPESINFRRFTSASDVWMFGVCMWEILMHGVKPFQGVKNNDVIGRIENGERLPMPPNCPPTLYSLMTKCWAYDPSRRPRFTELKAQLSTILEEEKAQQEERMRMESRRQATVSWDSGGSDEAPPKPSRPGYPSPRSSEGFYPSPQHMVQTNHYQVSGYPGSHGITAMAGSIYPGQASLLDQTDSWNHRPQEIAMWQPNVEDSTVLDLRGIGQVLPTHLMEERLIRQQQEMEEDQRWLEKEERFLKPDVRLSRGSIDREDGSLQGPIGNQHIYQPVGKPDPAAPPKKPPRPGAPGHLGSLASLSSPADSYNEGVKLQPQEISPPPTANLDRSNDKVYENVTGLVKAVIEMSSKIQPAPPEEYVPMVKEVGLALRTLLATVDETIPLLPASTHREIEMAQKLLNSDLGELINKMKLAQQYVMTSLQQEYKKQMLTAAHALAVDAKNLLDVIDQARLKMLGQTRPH
SMILES,composite z-score [1],composite z-score [2],composite z-score [3],composite z-score [4],composite z-score [5],composite z-score [6],z-score [7],composite z-score [8],composite z-score [9],z-score [10]
O=C1NC(=O)C2C1C=CC(C(O)c1ccc(I)cc1)N2Nc1ccc(Cl)cc1Cl (stereo not given),0.258,1.03,0.741,0.978,0.73,-0.451,0.535,-0.199,0.661,-1.33 (inactive)
CCCCC(=C=CC[C@@H](O)c1ccc(CO)o1)CCO,1.05,0.0355,-0.347,-0.313,1.14,1.13,0.622,1.08,0.55,-2.51 (inactive)
C=CC[C@]1(C(=O)NCc2ccccc2)N=C(c2ccc(OCCCO)cc2)O[C@H]1c1ccccc1CN=[N+]=[N-],1.25,1.21,0.112,1.02,1.31,1.09,1.22,0.497,0.666,-0.238 (inactive)
COc1ccc(-c2cc3c(c(Cc4ccccc4)n2)[Si](C(C)C)(C(C)C)OC3)cn1,-0.356,-0.875,-0.0985,-0.827,-0.108,-0.328,-0.687,-0.0455,-0.351,0.892 (inactive)
COC(=O)C[C@H]1O[C@@H](CCc2ccccc2)[C@@H](C)[C@@H]1[Si](C)(C)c1ccc(OC)cc1,-0.608,-1.35,0.217,-0.755,0.0222,-0.187,1.57,-0.105,-0.359,0.301 (inactive)
COC(=O)[C@@]1(Cc2ccccc2)[C@H]2c3cc(C(=O)N(C)C)n(CCc4c[nH]c5ccc(O)cc45)c3C[C@H]2CN1C(=O)c1ccccc1,1.53,1.23,0.772,-0.0969,1.35,-0.0235,-0.409,0.171,0.173,-2.82 (inactive)
COC(=O)[C@@]1(Cc2ccc(F)cc2)[C@H]2c3cc(C(=O)N(C)C)n(Cc4cc(C)n(C)n4)c3C[C@H]2CN1C(=O)c1ccccc1,2.76,1.2,0.646,0.795,0.577,-0.237,-0.013,-0.574,0.537,0.272 (inactive)
COCCOC(=O)N1C(=O)[C@@]2(c3ccccc31)[C@H](C(=O)N1CCc3cc(OC)c(OC)cc3C1)[C@H]1C(=O)O[C@H](c3ccccc3)[C@H](c3ccccc3)N1[C@@H]2c1ccc(O)cc1,2.07,1.18,0.381,0.864,1.09,1.26,0.674,0.788,0.74,-5.57 (inactive)
CC(C)OC(=O)C=C1C[C@@H](c2cccc(Cl)c2)O[C@@H](c2cccc(Cl)c2)O1,1.72,0.824,0.526,-0.105,-0.545,-0.122,-0.143,-1.1,0.751,0.924 (inactive)
[N-]=[N+]=NCc1ccccc1[C@@H]1OC(c2ccc(OCCCO)cc2)=N[C@]1(CCS(=O)(=O)c1ccccc1)C(=O)N1CCCCC1,0.621,1.26,0.0201,1.08,0.981,0.432,-0.706,0.275,1.02,-0.938 (inactive)
CN(C)CCCCCCNC(=O)[C@@H]1C[C@@H]2C(=O)N[C@@H](CCCC[N+](C)(C)C)C(=O)N2[C@@H]1c1ccc(O)cc1,0.486,-0.396,0.678,-0.335,0.82,0.825,-0.147,0.798,0.427,-0.882 (inactive)
C=C(C(=O)CC[C@H](OC(C)=O)c1ccccc1OCCO)C(C)C,-0.29,-0.936,-0.385,-0.262,1.25,0.38,-1.25,0.696,-0.209,0.168 (inactive)
CCOC(=O)[C@H]1C/C=C/C[C@H](C(=O)OCC)C(=O)O[C@H]2[C@@H](OC)O[C@H](CO)[C@@H](OC(=O)c3ccc(Br)cc3)[C@@H]2OC1=O,0.272,0.189,0.143,0.223,1.06,1.06,2.47,0.31,0.329,-0.0361 (inactive)
C=C[C@H](C)[C@@H](OC(=O)Nc1ccc(SC)cc1)c1ccc(O)c2ccccc12,3.14,1.24,0.183,0.294,1.37,1.54,-1.7,1.1,0.108,-2.61 (inactive)
C=C(CCCC)C(=O)CC[C@H](OC(=O)c1cccnc1)c1ccc(OCCO)cc1,0.631,0.474,0.819,0.0895,0.131,0.476,1.15,-0.205,0.955,-1.91 (inactive)
CS(=O)(=O)CCOC(=O)C1=CC(CCCO)=CC(c2ccc(CN3CCCC3)cc2)N(Cc2cccc(OC(F)(F)F)c2)C=C1C(=O)OCCS(C)(=O)=O (stereo not given),1.26,1.09,0.366,0.675,0.962,0.964,3.17,0.889,0.404,-2.68 (inactive)
CCCC=C(CCC)[C@@H](NC(=O)OCC(C)C)c1ccccc1,0.665,1.15,0.172,0.471,0.978,0.16,-0.138,0.822,0.126,0.936 (inactive)
